Measurements reported in PubChem BioAssay (NCI).
Compounds without any hit were thinned out: in the full panel of roughly 83,000, 20% have a hit.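 The endpoint reported here, percent growth, reads 100 for growth as untreated, 0 for no net growth and -100 for all cells dead.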 Unmarked numbers belong to inactive results. Calls of active or inactive are those of the source. The calls were made as follows: active = growth percent below 10; inactive = the rest.

Experiments:
Experiment in all cases: NCI-60 one-dose screen, 48 h (100 = growth as untreated, 0 = no growth, -100 = all killed)
HCT-15 colon = conditions: 10 µM
HT29 colon = conditions: 10 µM
SNB-75 CNS = conditions: 10 µM
SNB-19 CNS = conditions: 10 µM
U251 CNS = conditions: 10 µM
PC-3 prostate = conditions: 10 µM
SK-MEL-5 melanoma = conditions: 10 µM
UACC-62 melanoma = conditions: 10 µM unless noted
SK-MEL-28 melanoma = conditions: 10 µM
LOX IMVI melanoma = conditions: 10 µM

| SMILES | growth (HCT-15 colon) | growth (HT29 colon) | growth (SNB-75 CNS) | growth (SNB-19 CNS) | growth (U251 CNS) | growth (PC-3 prostate) | growth (SK-MEL-5 melanoma) | growth (UACC-62 melanoma) | growth (SK-MEL-28 melanoma) | growth (LOX IMVI melanoma) |
| --- | --- | --- | --- | --- | --- | --- | --- | --- | --- | --- |
| COc1ncnc2c1cnn2C | 98.9% | 107% | 113% | 110% | 106% | 101% | 101% | 98.9% | 111% | – |
| CC(=O)/C(Cc1ccccc1)=N/O | 99.7% | 92.9% | 89.2% | 98.9% | 94.9% | 84.9% | 106% | 98.1% | 110% | – |
| Clc1ccc(-c2n[nH]c3c2Cc2ccccc2-3)cc1Cl | 87.8% | 106% | 84.9% | 93.8% | 97.9% | 92.4% | 95.6% | 91.2% | 114% | – |
| CC1=CC(=O)c2ccccc2C1=O | 102% | 112% | 90.9% | 101% | 101% | 108% | 103% | 100% | 116% | 96.5% |
| COc1ccc(/C=C/c2cccc[n+]2C)cc1 | 99.1% | 88% | 83.2% | 95.1% | 77.6% | 87% | 105% | 114% | 109% | 94.2% |
| CC1(C(=O)O)NC(C(=O)O)Cc2c1[nH]c1ccccc21 (stereo not given) | 110% | 109% | 88.8% | 108% | 102% | 87.4% | 104% | 100% | 103% | – |
| CC1(O)CCCCC1O (stereo not given) | 102% | 106% | 96.5% | 97.3% | 104% | 98.4% | 107% | 96.5% | 113% | – |
| O=C(CCl)Nc1ccc2c(c1)C(=O)c1ccc(NC(=O)CCl)cc1C2=O | -86.6% (active) | -59.8% (active) | -55.4% (active) | -45.3% (active) | -89.3% (active) | -22.1% (active) | -88% (active) | -73.1% (active) | -40.6% (active) | -89.6% (active) |
| O/N=C/c1ccc(O)cc1O | 89.9% | 102% | 89.3% | 96.6% | 90.6% | 86.4% | 104% | 96.5% | 107% | – |
| S=c1[nH]ccn1-c1ccccc1Cl | 107% | 104% | 95.4% | 102% | 99.2% | 95.2% | 112% | 107% | 101% | – |
| CC(=O)OCC(=O)[C@@]1(O)CC[C@H]2[C@@H]3CC[C@@H]4C[C@H](O)CC[C@]4(C)[C@H]3C(=O)C[C@@]21C | 106% | 117% | 88.6% | 111% | 102% | 95.5% | 97.1% | 103% | 121% | 101% |
| O=S(=O)(O)c1ccc(O)c2ccccc12 | 113% | 110% | 88.1% | 97.8% | 107% | 92% | 114% | 101% | 109% | – |
| Nc1ccc(N=Nc2ccc(O)cc2)c(N)n1 | 64.5% | 103% | 82.5% | 98.1% | 76.6% | 60.7% | 73.3% | 41% | 89.2% | – |
| N#CCCN(CCCN1CCOCC1)CN1C(=O)c2ccccc2C1=O | 104% | 107% | 87.7% | 110% | 100% | 105% | 96.8% | 107% | 101% | 101% |
| NCCCN | 101% | 111% | 79.8% | 104% | 95.5% | 102% | 102% | 109% | 104% | – |
| CC1=C(/C=C/C(C)=C/C=C/C(C)=C/CO)C(C)(C)CCC1 | 112% | 112% | 95.3% | 95.7% | 102% | 96.5% | 107% | 99.2% | 113% | 94.7% |
